Data: PubChem BioAssay (Tox21)
Where “and” joins values, the source holds several entries; their conditions need not be identical. Identical values can stand only once. Records with an inconclusive call do not appear. Calls of active or inactive are those of the source. Unless noted, calls come from the whole dose curve.

Key:
[1] = qHTS assay to identify small molecule antagonists of the vitamin D receptor (VDR) signaling pathway - cell viability counter screen (AID 743225; active = well fitted curve in the direction sought with a large enough effect in the repeat runs; an effect the other way counts as inactive or inconclusive; note: nearly all actives have a fitted effect of over 50% in size; note: potency is the fitted concentration of half-maximal effect)
Outline: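 Luminescent cell viability (CellTiter-Glo) in VDR-bla HEK 293T cells after 16 h compound exposure at 37C in the presence of 3 nM final 1-alpha,25-dihydroxy vitamin D3.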

[2] = qHTS assay to identify small molecule agonists of the NFkB signaling pathway - cell viability counter screen (AID 1159515); note: nearly all actives have a fitted effect of over 55% in size; note: potency is the fitted concentration of half-maximal effect
Outline: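 Multiplexed viability readout: after the 5 hr compound exposure and 1.5 hr FRET substrate step, CellTiter-Glo reagent went into the same NFkB-bla ME-180 wells; ATP luminescence was measured after 30 min at room temperature.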

[3] = qHTS assay to identify small molecule agonists of the endoplasmic reticulum stress response signaling pathway - cell viability counter screen (AID 1159517); note: nearly all actives have a fitted effect of over 50% in size; note: potency is the fitted concentration of half-maximal effect
Outline: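 ESRE-bla HeLa cells, 1,500 per well, seeded overnight then treated with compounds for 5 hr at 37 C. After the beta-lactamase read, viability in the same wells is measured by CellTiter-Glo luminescence after 30 min at room temperature.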

[4] = qHTS assay to identify small molecule antagonists of the retinoid-related orphan receptor gamma (ROR-gamma) signaling pathway - cell viability counter screen (AID 1159520; active = well fitted curve in the direction sought with a large enough effect in the repeat runs; an effect the other way counts as inactive or inconclusive; note: nearly all actives have a fitted effect of over 50% in size)
Outline: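 Tet-on ROR gamma CHO cells were given compounds for 2 hr, then doxycycline hyclate at 1 uM final, and incubated 16 hr at 37 C. Viability was measured as ATP content by CellTiter-Glo luminescence.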

[5] = biological target: Nuclear receptor ROR-gamma (Homo sapiens) (UniProt P51449); experiment: qHTS assay to identify small molecule antagonists of the retinoid-related orphan receptor gamma (ROR-gamma) signaling pathway (AID 1159521; active = well fitted curve in the direction sought with a large enough effect in the repeat runs; an effect the other way counts as inactive or inconclusive;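 note: CHO cells with doxycycline inducible ROR-gamma driving an RORE luciferase reporter; top concentration of the series differs between compounds; nearly all actives have a fitted effect of over 50% in size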)
Outline: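 CHO cells expressing RORγ under a TET-on promoter, luciferase under RORE control. Dox 1 uM final, 16 h; compounds added 2 h prior. Luminescence decrease measured.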

[6] = qHTS assay to identify small molecule agonists of the AP-1 signaling pathway (AID 1159526)
[7] = biological target: Retinoic acid receptor RXR-alpha (Homo sapiens) (UniProt P19793); experiment: qHTS assay to identify small molecule agonists of the RXR signaling pathway (AID 1159527); note: nearly all actives have a fitted effect of over 35% in size
Outline: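 Beta-lactamase reporter assay, agonist format. Engineered HEK 293T line, charcoal-stripped FBS at 2%, overnight (16 hr) exposure, fluorescence at 460 and 530 nm after 405 nm excitation.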

[8] = qHTS assay to identify small molecule agonists of the RXR signaling pathway - cell viability counter screen (AID 1159529; active = well fitted curve in the direction sought with a large enough effect in the repeat runs; an effect the other way counts as inactive or inconclusive; note: nearly all actives have a fitted effect of over 50% in size; note: potency is the fitted concentration of half-maximal effect)
Outline: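 Same-well viability check after the LiveBLAzer FRET read: CellTiter-Glo added, luminescence measured after 30 min at room temperature. Reporter HEK 293T cells had been treated with compounds for 16 hr following a 5 hr preincubation.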

[9] = qHTS assay to identify small molecule agonists of the AP-1 signaling pathway - cell viability counter screen (AID 1159525); note: nearly all actives have a fitted effect of over 55% in size
Outline: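 AP-1-bla ME-180 cells in Opti-MEM with 0.5% dialyzed FBS, compound exposure 5 h at 37 C in 15-point titration. Viability read in the same wells as ATP content by CellTiter-Glo luminescence, normalised to tetra-n-octylammonium bromide and DMSO controls.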

Measured: Potency

Retinoic acid receptor RXR-alpha (Homo sapiens), sequence (P19793 whole entry, looked up): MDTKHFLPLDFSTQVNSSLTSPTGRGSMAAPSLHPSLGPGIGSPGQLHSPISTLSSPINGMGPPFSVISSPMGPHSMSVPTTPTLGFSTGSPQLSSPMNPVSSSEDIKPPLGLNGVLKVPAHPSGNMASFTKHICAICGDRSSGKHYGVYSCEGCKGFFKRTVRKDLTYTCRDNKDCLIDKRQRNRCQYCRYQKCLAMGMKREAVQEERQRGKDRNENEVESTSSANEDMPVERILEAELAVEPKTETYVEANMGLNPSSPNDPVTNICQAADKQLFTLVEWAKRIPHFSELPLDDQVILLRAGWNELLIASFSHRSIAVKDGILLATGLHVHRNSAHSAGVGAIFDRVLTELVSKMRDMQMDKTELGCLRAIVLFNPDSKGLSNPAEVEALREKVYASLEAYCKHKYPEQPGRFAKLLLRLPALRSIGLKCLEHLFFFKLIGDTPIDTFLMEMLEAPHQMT

Cc1ccc(C(C)C)cc2c(C)ccc1-2
inactive: [1] | [2] | [3] | [4] | [5] | [6] | [7] | [8]

CCCCCCCCCCCCCCCC[N+](C)(C)CC
active: [1] 13.8 µM and 23.9 µM | [2] 21.3 µM | [3] 24.6 µM | [8] 8.74 µM and 10.7 µM

O=C(O)c1cc(N=Nc2ccc([N+](=O)[O-])cc2)ccc1O
inactive: [2] | [3] | [5] | [9] | [6] | [8]

Nc1nc(N)nc(-c2cc(Cl)ccc2Cl)n1
inactive: [2] | [3] | [4] | [9] | [6] | [7] | [8]
